Records with an inconclusive call do not appear. The source made the active and inactive calls. The calls were made as follows, unless noted: active = hit-call score of the fitted dose curve at least 0.9, where 1 is the maximum; inconclusive = response in the unintended direction; inactive = score below 0.9.
Experiments:
[1] = test system: Thyroperoxidase (TPO), gene 54314; test: CCTE_Simmons_AUR_rTPO: CCTE's Amplex UltraRed Assay for Thyroperoxidase (TPO) Inhibition, Simmons Lab (AID 2283662);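 as to AC50: potency for loss of signal meaning inhibition of peroxidase activity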
Outline: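 Endpoint is decreased Amplex UltraRed fluorescence after a 30-min, 37C reaction of rat thyroid microsomes with 300 uM H2O2. Eight test concentrations (5 nM–87.5 uM final) in 0.5% DMSO, three biological replicates each.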

[2] = Tanguay_ZF_120hpf_TR_legacy: (Legacy) Oregon State University Tanguay Lab 120 Hour Post-fertilization zebrafish Assay for Touch Response (AID 2283667)
Outline: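 Tropical 5D wild-type zebrafish embryos were exposed statically in sealed, foil-covered plates at 28C until 120 hpf, with 0.64% (vol/vol) final DMSO. Touch response was scored as present or absent; embryos that died were not scored.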

[3] = STM_H9_OrnithineISnorm_perc: Stemina devTOX quickPredict H9 human embryonic stem cell (hESC)-based Assay for Ornithine (ORN) Metabolite Biomarker, Normalized (AID 2283712; active = hit-call score of the fitted dose curve at least 0.9, where 1 is the maximum; inactive = score below 0.9;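 also: ornithine released into spent medium during last day measured by mass spectrometry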)
Outline: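 Undifferentiated H9 hESCs exposed 72 h with daily media and compound renewal; final 24-h conditioned medium analysed by UPLC-HRMS. Ornithine peak area normalised to spiked C13 standard and to median 0.1% DMSO control; viability by CellTiter-Fluor.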

[4] = Tanguay_ZF_120hpf_ActivityScore_legacy: (Legacy) Oregon State University Tanguay Lab 120 Hour Post-fertilization zebrafish Assay Score for Activity (AID 2283742);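 as to AC50: static exposure from 6 hpf until 120 hpf at 28 °C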
Outline: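 Tropical 5D wild-type zebrafish embryos, dechorionated with pronase at 4 hpf, were exposed singly from 6 hpf to 120 hpf statically at 28C in 0.64% DMSO. Malformations and mortality were scored as binary by brightfield, with the activity score combining 18 morphology components.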

[5] = ArunA_CellTiter_hNC: Viability Assessment in the ArunA Biomedical's Oris Neural Crest (hNC) Cell Migration Assay (AID 2283752)
Outline: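 Human H9-derived neural crest cells plated on Matrigel (60,000/well) with LIF and bFGF, incubated 16 h, then exposed 72 h to chemical in test medium. Viability measured with CellTiter Aqueous One reagent; loss of signal versus DMSO.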

[6] = ArunA_CellTiter_hNP: Viability Assessment in the ArunA Biomedical's Oris Neural Crest (hNC) Cell Migration Assay (AID 2283753)
Outline: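 H9-derived hNP1 neuroprogenitors, 60,000/well on Matrigel, cultured 16 h, then 72 h chemical exposure in test medium. Cell titer via CellTiter Aqueous One; positive-direction fit vs DMSO.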

[7] = ArunA_Migration_hNP: ArunA Biomedical's Oris Neuroprogenitor (hNP) Cell Migration Assay (AID 2283754)
Outline: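 Human H9-derived hNP1 neuroprogenitors on Matrigel with LIF/bFGF, plated around seeding stoppers for 16 h at 37C; stoppers removed at start of 72 h chemical exposure. Calcein-AM staining, fluorescence 494/517 nm in detection zone; loss-of-signal vs DMSO; cytochalasin D control.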

[8] = ArunA_Migration_hNC: ArunA Biomedical's Oris Neural Crest (hNC) Cell Migration Assay (AID 2283755)
Outline: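 Human H9-derived neural crest stem cells, 60,000/well on Matrigel, 16 h at 37C, then 72 h chemical exposure after seeding-stopper removal. Migration into detection zone read as calcein-AM fluorescence (ex494/em517), relative to DMSO.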

[9] = ArunA_NOG_NucleusCount: ArunA Biomedical's Neurite Outgrowth (NOG) Assay for Nucleus Count (AID 2283756)
Outline: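 Human H9-derived differentiated neurons were exposed for 48 h right after seeding. Hoechst-stained nuclei gated by size and intensity were counted by automated high-content imaging as viable neurons. Loss of signal vs DMSO.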

[10] = ArunA_NOG_NeuriteLength: ArunA Biomedical's Neurite Outgrowth (NOG) Assay for Neurite Length (AID 2283757)
Outline: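 Differentiated human H9-derived neurons were exposed for 48 h from seeding, then stained with Hoechst and βIII-tubulin. Automated high-content imaging gave total neurite length per valid neuron, counting processes >10 um. Loss of signal was scored versus DMSO.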

[11] = ArunA_NOG_NeuritesPerNeuron: ArunA Biomedical's Neurite Outgrowth (NOG) Assay for Neurites Per Neuron (AID 2283758)
Outline: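 Differentiated human H9-derived neurons exposed to chemicals for 48 h from seeding, then stained with Hoechst and βIII-tubulin/DyLight 488. Automated imaging counted neurites (processes >10 um) per valid neuron; loss of signal versus DMSO scored.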

[12] = molecular target: Luciferin 4-monooxygenase (Photinus pyralis) (UniProt P08659); test: CCTE_Simmons_QuantiLum_inhib_2: CCTE's Firefly Luciferase Inhibition Assay, Simmons Lab (AID 2283767);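 as to AC50: potency for inhibitors that lower luciferase luminescence relative to DMSO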
Outline: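 Cell-free recombinant firefly luciferase (5 ng/well) in 200mM potassium phosphate with 1 mg/ml BSA, 30 min at 37C with 8 concentrations from 5 nM to 87.5 uM [final], 0.5% DMSO. Luminescence read after D-luciferin (150uM)/dATP (147uM) reagent injection, pH 7.8; triplicates.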

[13] = test system: Thyroperoxidase (TPO), gene 445522; test: CCTE_Simmons_GUA_TPO: CCTE's Guaiacol Assay for Thyroperoxidase (TPO) Inhibition, Simmons Lab (AID 2283750)
Outline: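 Porcine thyroid microsomes (25 ug) in 200mM potassium phosphate, preincubated 30 s at 37C with compound (8 concentrations, 5 nM–87.5 uM) and 35mM guaiacol; 1mM H2O2 starts reaction. Absorbance change at 450nm over first 80 s; loss of signal versus DMSO, three replicates.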

[14] = CCTE_Padilla_ZF_144hpf_TERATOSCORE: (Legacy) CCTE's 144 Hour Post-fertilization zebrafish Assay Teratoscore, Padilla Lab (AID 2283679; active = hit-call score of the fitted dose curve at least 0.9, where 1 is the maximum; inactive = score below 0.9;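 as to AC50: zebrafish embryos with chorions exposed by immersion from 6-8 hpf to 5 dpf with daily renewal; teratogenicity score from eye scoring of death hatching and malformations at 144 hpf; higher score means more developmental defects relative to DMSO baseline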)
Outline: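 Larvae scored by eye at 144 hpf for death, hatching and malformations after a day in clean Hanks'. Before that, daily-renewed exposure at 80 uM (0.4% DMSO, 26C) from roughly 6-8 hpf through 5 dpf, 4 embryos per chemical.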

[15] = ArunA_NOG_BranchPointsPerNeurite: ArunA Biomedical's Neurite Outgrowth (NOG) Assay for Branch Points Per Neurite (AID 2283759)
Outline: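 Automated image analysis traced neurites (processes >10 um) from valid cell bodies after Hoechst and βIII-tubulin staining. hNN cells from H9 embryonic stem cells, 48 h exposure. Fitted bidirectionally against DMSO.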

[16] = read-out: matrix metalloproteinase-1 (MMP1), MMP1 (gene 4312); test: LTEA_HepaRG_MMP1: Life Technologies and Expression Analysis (LTEA) Assay for matrix metalloproteinase-1 (MMP1) using HepaRG (AID 2283658; active = hit-call score of the fitted dose curve at least 0.9, where 1 is the maximum; inactive = score below 0.9); settings: mRNA level, 48 h; actives raise or lower the signal
Outline: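 Differentiated HepaRG cells, plated 48 h then switched to serum-free induction medium, were exposed in duplicate for 48 h to eight half-log concentrations up to 100 uM in 0.5% DMSO; MMP1 mRNA measured by qRT-PCR, normalized to ACTB, GAPDH, POLR2A.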

[17] = read-out: Cytochrome P450 (CYP24A1_1), CYP24A1 (gene 1591); test: LTEA_HepaRG_CYP24A1_1: Life Technologies and Expression Analysis (LTEA) Assay for Cytochrome P450 (CYP24A1_1) using HepaRG (AID 2283671; active = hit-call score of the fitted dose curve at least 0.9, where 1 is the maximum; inactive = score below 0.9); settings: mRNA level, 48 h; actives raise or lower the signal
Outline: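 HepaRG, 48 h exposure, 8-pt half-log series from 100 uM in 0.5% DMSO, duplicates. Readout: TaqMan qRT-PCR of CYP24A1 mRNA, housekeeping-normalized (ACTB/GAPDH/POLR2A). Bidirectional curve fit vs DMSO baseline.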

[18] = CEETOX_H295R_MTT_cell_viability: Viability Assessment in the CeeTox HT-H295R MTT Assay (AID 2283718; active = hit-call score of the fitted dose curve at least 0.9, where 1 is the maximum; inactive = score below 0.9;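 as to AC50: curve fitted both ways so AC50 may mark viability loss or gain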)
Outline: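 H295R cells prestimulated 48 h with 10 uM forskolin, then exposed 48 h to test chemical (0.1% DMSO final). Viability by MTT (0.5 mg/ml, 4 h, 37 C), absorbance 570/650 nm; percent change versus DMSO, bidirectional fit.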

[19] = test system: zebrafish Androgen Receptor (AR), gene 100005148; test: ATG_zfAR_XSP1: Attagene TRANS-FACTORIAL Multi-Species (XSP1) HepG2 Assay for zebrafish Androgen Receptor (AR) (AID 2283771)
Outline: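 HepG2 cells were transiently transfected with a zebrafish AR-GAL4 reporter system and partially stimulated with 3 nM 6-alpha-fluorotestosterone. Reporter mRNA was measured after 24 h dosing by RT-PCR with capillary electrophoresis, and gain-of-signal was fitted relative to DMSO.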

[20] = molecular target: zebrafish Estrogen Receptor (ESR1), esr1 (gene 259252) (UniProt P57717); test: ATG_zfER1_XSP1: Attagene TRANS-FACTORIAL Multi-Species (XSP1) HepG2 Assay for zebrafish Estrogen Receptor (ESR1) (AID 2283772)
Outline: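 HepG2 cells were transiently transfected with multiplexed GAL4-UAS reporter units driven by chimeric NR-GAL4 proteins, dosed for 24 h with 3 nM 6-alpha-fluorotestosterone present, and reporter mRNA quantified by RT-PCR and capillary electrophoresis versus DMSO.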

Measured: AC50

Sequence of Luciferin 4-monooxygenase (Photinus pyralis) (P08659 whole entry, looked up): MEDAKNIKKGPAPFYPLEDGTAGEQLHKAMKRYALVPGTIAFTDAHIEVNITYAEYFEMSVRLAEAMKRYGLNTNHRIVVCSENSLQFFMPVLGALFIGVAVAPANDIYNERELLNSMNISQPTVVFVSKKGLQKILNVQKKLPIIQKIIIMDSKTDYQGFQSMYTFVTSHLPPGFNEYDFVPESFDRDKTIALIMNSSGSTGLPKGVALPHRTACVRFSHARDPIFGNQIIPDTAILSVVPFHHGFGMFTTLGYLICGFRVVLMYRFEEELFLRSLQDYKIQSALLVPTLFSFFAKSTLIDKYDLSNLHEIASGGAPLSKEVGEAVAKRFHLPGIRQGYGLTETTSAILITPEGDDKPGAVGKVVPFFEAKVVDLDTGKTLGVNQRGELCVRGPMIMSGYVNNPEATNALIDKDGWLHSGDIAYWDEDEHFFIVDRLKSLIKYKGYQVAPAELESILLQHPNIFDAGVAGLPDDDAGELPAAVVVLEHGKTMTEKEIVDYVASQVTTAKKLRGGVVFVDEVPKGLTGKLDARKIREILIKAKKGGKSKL
Sequence of zebrafish Estrogen Receptor (ESR1), esr1 (gene 259252) (P57717 whole entry, looked up, the tested form may be a part): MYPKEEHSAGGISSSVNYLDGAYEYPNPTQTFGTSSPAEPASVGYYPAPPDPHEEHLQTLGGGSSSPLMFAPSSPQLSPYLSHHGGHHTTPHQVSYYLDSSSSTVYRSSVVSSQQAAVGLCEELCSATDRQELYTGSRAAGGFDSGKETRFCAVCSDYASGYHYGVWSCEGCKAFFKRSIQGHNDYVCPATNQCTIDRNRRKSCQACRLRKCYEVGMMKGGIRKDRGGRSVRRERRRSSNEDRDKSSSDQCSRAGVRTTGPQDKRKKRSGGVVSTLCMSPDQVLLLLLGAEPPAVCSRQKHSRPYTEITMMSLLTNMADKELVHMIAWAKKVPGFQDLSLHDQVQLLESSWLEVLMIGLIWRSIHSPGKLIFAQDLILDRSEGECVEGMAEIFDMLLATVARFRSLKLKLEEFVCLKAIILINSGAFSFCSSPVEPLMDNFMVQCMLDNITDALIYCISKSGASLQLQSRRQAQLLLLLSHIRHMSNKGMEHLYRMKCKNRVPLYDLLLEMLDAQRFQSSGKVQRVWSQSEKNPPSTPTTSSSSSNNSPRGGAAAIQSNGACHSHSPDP

CCCCC(CC)COC(=O)CC(C(=O)OCC(CC)CCCC)S(=O)(=O)O (stereo not given)
active: [1] 43.8 µM | [6] 7.54 µM | [7] 77.9 µM | [8] 28.7 µM | [12] 13.1 µM
inactive: [2] | [3] | [4] | [5] | [9] | [10] | [11]

Cc1cccc(C)c1O
inactive: [2] | [4] | [13] | [12]
active: [1] 23.4 µM

O=c1c(O)c(-c2ccc(O)c(O)c2)oc2cc(O)cc(O)c12
inactive: [2] | [14] | [3] | [4] | [5]
active: [1] 0.182 µM | [6] 3.88 µM | [7] 3.08 µM | [8] 2.36 µM | [10] 9.45 µM | [11] 7.94 µM | [15] 8.06 µM | [12] 53.8 µM

Cc1ccc(Cl)cc1
inactive: [16] | [2] | [17]

CCCCN(CCCC)CCCC
inactive: [16] | [2] | [17] | [4]

Cc1c(C(=O)O)c(O)cc2c1C(=O)c1c(O)c([C@@H]3O[C@H](CO)[C@@H](O)[C@H](O)[C@H]3O)c(O)c(O)c1C2=O
active: [1] 2.65 µM | [12] 18.5 µM
inactive: [2] | [14] | [3] | [18] | [4]

CN[C@H]1CC[C@@H](c2ccc(Cl)c(Cl)c2)c2ccc(S(N)(=O)=O)cc21
active: [14] 61.9 µM | [12] 10.7 µM
inactive: [1] | [2] | [4]

Cc1ccc(C)c(C)c1
inactive: [16] | [2] | [17] | [4]

C=CCc1ccc(O)c(OC)c1
inactive: [2] | [18] | [4] | [12]
active: [1] 6.16 µM

CC(=O)OC/C=C(\C)CCC=C(C)C
inactive: [16] | [1] | [2] | [17] | [4]
active: [14] 52.8 µM

CCCc1cc(=O)[nH]c(=S)[nH]1
inactive: [2] | [3] | [4] | [7] | [8] | [9] | [10] | [11] | [15] | [12]
active: [1] 0.285 µM

COc1ccc(C)cc1N
active: [1] 1.23 µM
inactive: [2] | [18] | [4] | [12]

COc1cc(C=O)ccc1O
inactive: [16] | [17]
active: [14] 11.8 µM | [4] 69.8 µM

Cc1cc(=O)[nH]c(=S)[nH]1
active: [1] 0.593 µM | [13] 7.71 µM | [12] 53.8 µM
inactive: [2] | [4]

CCNc1cccc(C)c1
inactive: [2] | [4] | [13] | [12]
active: [1] 12.1 µM

CCCCCCCCCCC
inactive: [16] | [2] | [17] | [4]

Nc1ccc(S(=O)(=O)c2ccc(N)cc2)cc1
inactive: [2] | [4] | [12]
active: [1] 6.89 µM

Cc1cc(NC(=O)C(=O)O)cc(C)c1Oc1ccc(O)c2c1CCC2
inactive: [2] | [3] | [18] | [5] | [7] | [8] | [9]
active: [1] 5.07 µM | [14] 0.657 µM | [4] 0.216 µM | [12] 79.3 µM

COc1cc(S(=O)(=O)O)c(C)cc1N=Nc1c(O)ccc2cc(S(=O)(=O)O)ccc12
active: [1] 23.3 µM | [12] 10.7 µM
inactive: [2] | [4]

Nc1nc(N)c2nc(CNc3ccc(C(=O)N[C@@H](CCC(=O)O)C(=O)O)cc3)cnc2n1
active: [1] 11.7 µM
inactive: [2] | [4] | [12]

CN1CCCC1=O
inactive: [16] | [2] | [17] | [4] | [12]

C1CCC(SSC2CCCCC2)CC1
inactive: [16] | [17] | [14] | [4]

C[C@]12C=CC(=O)C=C1CC[C@@H]1[C@@H]2C(=O)C[C@@]2(C)[C@H]1CC[C@]2(O)C(=O)CO
inactive: [1] | [2] | [14] | [4] | [12]
active: [18] 0.844 µM

Nc1ccccc1N
inactive: [18] | [4]
active: [1] 4.15 µM | [2] 77 µM | [14] 89.9 µM | [3] 7.65 µM | [12] 24.8 µM

Cc1oc(-c2ccccc2)nc1CCOc1cccc2c1ccn2CCC(=O)O
active: [1] 28.8 µM | [14] 16.1 µM
inactive: [2] | [3] | [18] | [4] | [12]

CC(C)(C)c1cc(O)c(C(C)(C)C)cc1O
active: [1] 3.58 µM | [2] 34.6 µM | [14] 1.19 µM | [4] 40.5 µM
inactive: [12] | [19] | [20]

Oc1ccc2ccccc2c1N=Nc1ccccc1
active: [2] 25.4 µM | [14] 5.21 µM | [4] 0.0559 µM | [12] 12.6 µM
inactive: [16] | [1] | [17] | [3] | [18] | [5] | [7] | [8] | [15]

— PubChem BioAssay (EPA / NIEHS)
